{"source": "PubChem BioAssay AID743360", "about": "(Molecular Libraries Program, Specialized Chemistry Center, …, 2014)", "note": "“And” between values parts separate entries of the source, which are not always exact repeats. Identical values can stand only once. Unmarked numbers belong to inactive results. The source made the active and inactive calls.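 Rule for the calls: active = calcium retention capacity relative to untreated control above about 1.1 ratio (limit read from the data); inactive = the rest.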", "data": [{"assay": "mtPTP inhibition via calcium retention, dose response, biochemical, dry powder samples, uHTS hits, Calcium Green-5N (AID 743360)", "conditions": "isolated mitochondria, Ca retention capacity", "values": [{"smiles": "COc1ccc(Cl)cc1C(=O)Nc1ccc(CN2CCNCC2)cc1", "CRC/CRC0 ratio at 12.5 uM (higher = more inhibition)": "1.65 (active)"}, {"smiles": "C[C@@H]1CCC[C@H](C)N1CCCC(=O)c1ccc(Br)cc1", "CRC/CRC0 ratio at 12.5 uM (higher = more inhibition)": 1.01}, {"smiles": "CN1CCN(Cc2ccc(NS(=O)(=O)c3cccc(Cl)c3)cc2)CC1", "CRC/CRC0 ratio at 12.5 uM (higher = more inhibition)": 1.01}, {"smiles": "COc1ccc(Cl)cc1C(=O)Nc1ccc(CCN2CCN(C)CC2)cc1", "CRC/CRC0 ratio at 12.5 uM (higher = more inhibition)": "1.37 (active)"}, {"smiles": "O=C(Nc1cccc(Cl)c1)c1cc(-c2cccc(O)c2)on1", "CRC/CRC0 ratio at 12.5 uM (higher = more inhibition)": "5.47 (active) and 7.74 (active)"}, {"smiles": "Cc1ccc(NC(=O)c2cc(-c3cccc(O)c3)on2)cc1Cl", "CRC/CRC0 ratio at 12.5 uM (higher = more inhibition)": "2.58 (active)"}, {"smiles": "O=C(Nc1ccccc1OCc1ccccc1)c1cc(-c2cccc(O)c2)on1", "CRC/CRC0 ratio at 12.5 uM (higher = more inhibition)": "1.14 (active)"}, {"smiles": "Cc1cc(NC(=O)c2cc(-c3ccc(F)cc3)on2)no1", "CRC/CRC0 ratio at 12.5 uM (higher = more inhibition)": "> 1"}, {"smiles": "O=S(=O)(Nc1ccc(CN2CCCCC2)cc1)c1cccc(Cl)c1", "CRC/CRC0 ratio at 12.5 uM (higher = more inhibition)": 1.03}, {"smiles": "O=C(Nc1ccc(CN2CCCCC2)cc1)c1cccc(OCc2ccccc2)c1", "CRC/CRC0 ratio at 12.5 uM (higher = more inhibition)": "3.54 (active)"}, {"smiles": "O=C(Nc1ccc(Br)cc1)c1cc(C2CC2)on1", "CRC/CRC0 ratio at 12.5 uM (higher = more inhibition)": 1.06}, {"smiles": "CC(C)c1cc(C(=O)Nc2ccc(F)cc2F)no1", "CRC/CRC0 ratio at 12.5 uM (higher = more inhibition)": 1.09}, {"smiles": "O=C(Nc1ccc(CN2CCCCC2)cc1)c1cc(OCc2ccccc2)ccc1Cl", "CRC/CRC0 ratio at 12.5 uM (higher = more inhibition)": "2.26 (active)"}, {"smiles": "COc1ccc(Cl)c(C(=O)Nc2ccc(CCN3CCOCC3)cc2)c1", "CRC/CRC0 ratio at 12.5 uM (higher = more inhibition)": "> 1"}, {"smiles": "COc1ccc(Cl)cc1C(=O)Nc1ccc(N(C)C)cc1", "CRC/CRC0 ratio at 12.5 uM (higher = more inhibition)": "1.18 (active)"}, {"smiles": "COc1ccc(Cl)c(C(=O)Nc2cccc(CN3CCN(C(=O)OC(C)(C)C)CC3)c2)c1", "CRC/CRC0 ratio at 12.5 uM (higher = more inhibition)": 1.04}, {"smiles": "O=C(Nc1cccc(Cl)c1Cl)c1cc(-c2cccc(O)c2)on1", "CRC/CRC0 ratio at 12.5 uM (higher = more inhibition)": "4 (active)"}]}]}
